Screening results deposited in PubChem BioAssay by several laboratories.
Most compounds without a hit are left out; they make up all but 2.2% or so of the library.
BaF3 tox = parental Ba/F3 cell viability inhibition, counter-screen for JAK2V617F inhibitor project, murine pro-B, CellTiter-Glo luminescence; CellTiter-Glo ATP luminescence; inhibition, % at 5.6 µM; 1.1% of 220,000 active; AID 1486, 2009;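 active = inhibition above a per-campaign cutoff, the mean inhibition of all tested compounds plus 3 SD, cut at about 27% in these data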;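 note: 0% = DMSO wells and 100% = JAK Inhibitor I control wells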
Ba/F3 V617F tox = reduced viability of JAK2V617F-dependent Ba/F3 cells, primary screen, JAK2V617F inhibitor project, cell-based, Ba/F3 EpoR-JAK2V617F, luminescence | inhibition, % at 5.6 µM | AID 1446, 2008 | ATP luminescence | 1.1% of 220,000 active;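 active = inhibition above the campaign mean plus 3 SD over all tested compounds, cut at about 24% in these data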;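 note: cytokine-independent growth of Ba/F3 cells driven by EpoR plus mutant JAK2; 0% = DMSO-treated cells and 100% = JAK inhibitor I control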
IEC-6 tox-1 = cytotoxicity in IEC-6 intestinal epithelial cells, primary screen, cytotoxicity control for KLF5 inhibitor project, cell-based, luminescence | IEC-6 cytotoxicity, luminescence viability | inhibition, % at 5 µM | 0.78% of 290,000 active; in the data active = inhibition above about 22%;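 note: 0% = plate median of test compound wells and 100% = cytotoxic reference compound wells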
aSyn UTR inh = MLPCN primary screen, SNCA 5' untranslated region. AID 1813, 2009. 0.82% of 300,000 active. alpha-synuclein 5'UTR reporter, inhibitor activity. inhibition, % (tested at 7.5 µM); in the data active = inhibition above about 60%; inconclusive = no clear call, values can overlap the other calls;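 note: H4 neuroglioblastoma cells stably carrying SNCA 5'UTR luciferase fusion; 0% = DMSO wells and 100% = positive control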
APP 5UTR inh = inhibitors of APP translation via 5'UTR reporter, primary screen, APP 5'UTR luciferase, SH-SY5Y cells. SH-SY5Y APP 5'UTR-luciferase reporter, luminescence. inhibition, % at 2 µM. 0.82% of 190,000 active;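 active = inhibition above a set limit, derived from the sample mean plus 3 SD, cut at about 45% in these data; inconclusive = one replicate passes the limit while the other fails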
KLF5 inh = KLF5 expression inhibitors, primary screen, DLD-1 cells, luminescence | DLD-1 KLF5 promoter-luciferase reporter | inhibition, % at 5 µM | 0.23% of 290,000 active | AID 1700, 2009;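 active = inhibition above a per-plate limit of that plate's mean compound inhibition plus 3 SD, cut at about 60% in these data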;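 note: 0% = DMSO wells and 100% = LY294002 at 200 µM; higher means less KLF5 promoter-driven luciferase light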
KLF5 inh confirm = KLF5 expression inhibitors, confirmation, DLD-1 cells, luminescence; shares compounds with KLF5 inh; DLD-1 KLF5 promoter firefly luciferase reporter; inhibition, % at 4 µM; 79% of 610 active;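 active = inhibition above a set limit taken from the earlier primary screen, cut at about 63% in these data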;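 note: 0% = DMSO wells and 100% = LY294002 at 200 µM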
IEC-6 tox-2 = cytotoxicity in rat IEC-6 cells, cytotoxicity control for KLF5 inhibitor project, cell-based, luminescence, triplicate | shares compounds with KLF5 inh | IEC-6 rat intestinal cells, viability luminescence | inhibition, % at 4 µM | 56% of 610 active | AID 1905, 2009; in the data active = inhibition above about 23%;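 note: cells exposed to compounds for 48 hours before viability read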
Active calls of the source: *; u = inconclusive; x = no result shown.

SMILES	BaF3 tox	Ba/F3 V617F tox	IEC-6 tox-1	aSyn UTR inh	APP 5UTR inh	KLF5 inh	KLF5 inh confirm	IEC-6 tox-2
CN=c1scc(-c2ccccc2F)n1/N=C/c1ccc[nH]1	9	5	-5	83*	55*	94*	106*	2
COc1cccc(/C=N/NC(=O)c2cc3c(OC)ccc(OC)c3[nH]2)c1O	x	x	12	23	x	88*	72*	-2
COc1ccc(OCc2cccc(C(=O)Nn3cc([N+](=O)[O-])cn3)c2)cc1	12	6	4	13	-25	93*	103*	5
c1ccc(-c2ccc(-c3nc(-c4ccccn4)no3)cc2)cc1	12	12	8	147*	46*	84*	104*	14
COc1ccccc1OCC(=O)N/N=C/c1c(O)ccc2ccccc12	x	x	4	u	x	67*	58	-6
CC(C)Oc1ccccc1C1CC(=O)Nc2cc3c(cc21)OCO3 (centres undefined)	75*	73*	84*	91*	92*	87*	83*	64*
COc1ccc(C(=O)COC(=O)c2ccc(N(C)C)cc2)cc1	0	-1	0	-64	-12	-10	x	x
Cc1c(CNCCc2ccccc2Cl)c(C(=O)O)c(C)n1-c1ccccc1	x	x	-5	13	x	-10	x	x
CN1CCN(S(=O)(=O)c2cccc(C(=O)N(Cc3ccccc3)c3ccccc3)c2)CC1	x	x	-3	-36	x	12	x	x
CC(C)CCN1CC(=O)N2[C@@H](Cc3c([nH]c4ccccc34)C2(C)C)C1=O	x	x	-2	10	x	-19	x	x
CCCCN1C=CC(=C2C(=O)c3ccccc3C2=O)C=C1	22	21	19	98*	58*	95*	56	8
COc1cccc(/C=N/Nc2ccc(C(=O)O)cc2)c1O	3	1	-5	113*	80*	100*	111*	-7
CCCCN1C(=S)SC(C)(C)C1/[N+]([O-])=C/c1ccc(S(=O)(=O)NC)cc1 (centres undefined)	3	1	-2	-11	x	-26	x	x
COc1cccc(/C=N/Nc2ncccc2[N+](=O)[O-])c1OC	14	17	12	92*	x	81*	30	23*
Cc1ccc(-c2nc(-c3ccccn3)no2)cc1Cl	3	4	11	104*	-159	70*	89*	11
CCCOc1ccccc1C1CC(=O)Nc2cc3c(cc21)OCCO3 (centres undefined)	77*	77*	81*	103*	94*	66*	83*	64*
Cc1ccc2c(c1)C(=O)C(=O)N2CCCOc1ccccc1	10	2	4	-68	0	-13	x	x
Cc1ccc(-c2nc(-c3ccccn3)no2)cc1	21	23	16	99*	39	88*	100*	42*
COc1cccc(/C=N/Nc2ccc([N+](=O)[O-])cn2)c1O	x	x	10	102*	x	85*	72*	7
Cc1ccc2nc(NC(=O)[C@H](C)N3C(=O)C4CC=CCC4C3=O)sc2c1 (some centres undefined)	1	-4	4	63*	18	74*	56	3
COc1cc(/C=N/NC(=O)Cc2ccc(Br)cc2)cc(OC)c1O	-1	-5	-2	2	-12	-9	x	x
CCCCCC(=O)NCc1c(C(F)(F)F)nn(C)c1N1CCOCC1	6	2	-4	-11	-28	-20	x	x
NC(=O)c1cc(Br)cc2c3c([nH]c12)CCCC3	4	3	1	1	-18	4	x	x
CN1CCN(c2ccc(-c3ccc4ccccc4n3)cc2)CC1	11	14	8	112*	51*	99*	104*	-6
Cc1ccc(C(=O)NC2CC(C)(C)NC(C)(C)C2)cc1S(=O)(=O)N1CCCCC1	x	x	x	16	x	x	x	x
O=C(Nc1ccccc1)Nc1cccc(Cl)c1Cl	5	-2	7	-237	-55	-15	x	x
O=C(Cc1ccc(Br)cc1)N(Cc1ccccc1)c1ccccn1	5	5	4	-5	-9	3	x	x
